Experiment [1] deals with Rap guanine nucleotide exchange factor 3 (Homo sapiens) (UniProt O95398). Put plainly: Counterscreen qHTS for antagonist of cAMP-regulated guanine nucleotide exchange factor 3 (EPAC1) (AID 1645888; active = well fitted inhibition curve with a large enough effect;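 note: fluorescence loss as bound BODIPY-GDP is released from Rap1B; % of control where 0% means no effect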). Summed up:
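Rap1B-BODIPY-GDP 250 nM + GDP 50 uM; cpds 7-pt, final 9.74 nM–152 uM (activator mode) or from 7.32 nM upwards (inhibitor mode); RT; FI 480/540 nm at 5 and 30 min, then ± cAMP, reread.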
For orientation: A counterscreen serves to expose hits that act by an unwanted route or on another target.

Experiment [2] has as its target Guanidinoacetate N-methyltransferase (Homo sapiens) (UniProt Q14353). Nature of the experiment: Confirmatory Screen for Target Class Profiling of Small Molecule Inhibitors of Methyltransferases (AID 1745852). For activity change, negative = inhibition: % is set by controls: 0 for no effect and ±100 for the full control effect. Note: potency is the fitted concentration of half-maximal effect. The following applies: MTase-Glo luminescence, SAH detection, recombinant enzyme.

Records with an inconclusive call do not appear. Activity calls are given as the source filed them. Unless noted, calls come from the whole dose curve.

Sequence of Rap guanine nucleotide exchange factor 3 (Homo sapiens) (O95398 whole entry, looked up): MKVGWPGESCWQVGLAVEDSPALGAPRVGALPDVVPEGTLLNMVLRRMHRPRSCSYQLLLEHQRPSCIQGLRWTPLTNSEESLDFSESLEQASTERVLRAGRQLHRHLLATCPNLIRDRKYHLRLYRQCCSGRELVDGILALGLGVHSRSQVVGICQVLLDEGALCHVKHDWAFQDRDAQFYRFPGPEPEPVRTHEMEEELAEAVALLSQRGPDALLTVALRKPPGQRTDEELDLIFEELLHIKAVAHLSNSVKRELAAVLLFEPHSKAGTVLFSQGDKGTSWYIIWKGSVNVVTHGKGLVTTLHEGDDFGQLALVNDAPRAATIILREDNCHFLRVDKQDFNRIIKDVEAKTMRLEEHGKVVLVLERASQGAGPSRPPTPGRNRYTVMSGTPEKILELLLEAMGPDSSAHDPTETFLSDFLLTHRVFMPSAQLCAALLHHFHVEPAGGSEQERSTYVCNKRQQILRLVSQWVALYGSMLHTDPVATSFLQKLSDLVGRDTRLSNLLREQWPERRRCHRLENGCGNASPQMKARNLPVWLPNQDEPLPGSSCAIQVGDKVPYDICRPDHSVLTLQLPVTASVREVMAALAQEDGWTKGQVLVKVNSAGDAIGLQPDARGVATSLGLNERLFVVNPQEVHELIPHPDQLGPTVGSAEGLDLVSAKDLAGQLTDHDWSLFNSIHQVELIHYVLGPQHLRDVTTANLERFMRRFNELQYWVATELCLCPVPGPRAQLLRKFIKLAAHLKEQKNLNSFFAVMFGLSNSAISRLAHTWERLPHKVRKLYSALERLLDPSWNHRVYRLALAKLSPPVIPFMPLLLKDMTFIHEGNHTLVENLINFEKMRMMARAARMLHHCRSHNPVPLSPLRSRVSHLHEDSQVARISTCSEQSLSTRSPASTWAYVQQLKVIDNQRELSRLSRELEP

`CCCc1c(OCCCCc2nn[nH]n2)ccc(C(C)=O)c1O`: the compound was called inactive in experiment [1]. On to `Cc1cc(C(C#N)c2ccc(Cl)cc2)c(Cl)cc1NC(=O)c1cc(I)cc(I)c1O` (stereo not drawn), for which the Potency in experiment [2] is 30.4 µM (active).

For `CCN(CC)CCCC(C)Nc1c2ccc(Cl)cc2nc2ccc(OC)cc12` (stereo not drawn), in experiment [2] (at 29.8 µM (top of the series)), the activity change, negative = inhibition is -0.149%.

The values above are taken from PubChem BioAssay (NCATS).
